Laboratory results as given in PubChem BioAssay (NCI).
The panel holds about 79,000 compounds, 15% with a hit somewhere; the sample as a whole holds those more often. Cut-off read from the data, not from the text of the source: active = growth inhibition above about 70%; inactive = the rest.

What was measured:
[1] = NCI Yeast Anticancer Drug Screen. Data for the rad50 strain (AID 155);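 note: 0% = growth of vehicle-only cultures of the same strain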; settings: S. cerevisiae rad50 strain growth inhibition; at 50.0 µM; active compounds read high
Outline: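 Yeast carrying a defined DNA repair defect were exposed to test compounds, and growth was compared with vehicle-treated controls to give percent inhibition.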

[2] = NCI Yeast Anticancer Drug Screen. Data for the mec2-1 strain (AID 157); settings: S. cerevisiae mec2-1 strain, at 50.0 µM, active compounds read high
Outline: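 Strain: mec2-1 (DNA repair/cell cycle alteration). Compound exposure, then growth measured; inhibition expressed relative to vehicle.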

[3] = NCI Yeast Anticancer Drug Screen. Data for the sgs1 mgt1 strain (AID 161);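 note: 0% = growth of cultures given vehicle only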; settings: S. cerevisiae sgs1 mgt1 strain, at 50.0 µM, active compounds read high
Outline: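 Test agents were incubated with a DNA-repair-mutant yeast strain. Growth was then read and compared against vehicle-treated controls.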

[4] = NCI Yeast Anticancer Drug Screen. Data for the cln2 rad14 strain (AID 165);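 note: 0% = growth equal to vehicle treated cultures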; settings: S. cerevisiae cln2 rad14 strain, at 50.0 µM, active compounds read high
Outline: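 Compounds are applied to the cln2 rad14 yeast strain, and growth is then compared with that of vehicle-treated cultures to give inhibition.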

[5] = NCI Yeast Anticancer Drug Screen. Data for the bub3 strain (AID 167); settings: S. cerevisiae bub3 mutant strain, at 50.0 µM, active compounds read high
Outline: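 Compounds were applied to a genetically altered yeast strain carrying a cell-cycle control defect. Growth inhibition was scored against vehicle-treated controls.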

[6] = NCI Yeast Anticancer Drug Screen. Data for the mlh1 rad18 strain (AID 175); settings: S. cerevisiae mlh1 rad18 strain growth inhibition; at 50.0 µM; active compounds read high
Outline: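 Read-out is yeast growth inhibition, calculated against vehicle-only controls. The compound was applied to a strain engineered with DNA damage repair alterations.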

Measured: growth inhibition

CCCCCCCCO[Si](OCCCCCCCC)(OCCCCCCCC)OCCCCCCCC
inactive: [1] -24.6% | [2] -26.3% | [3] -16.8% | [4] 6.9% | [5] -15.2% | [6] -20.9%

CCCNC(=O)CCC(=O)NS(=O)(=O)c1ccc(Cl)cc1
inactive: [1] -14.4% | [2] -3.05% | [3] 16.5% | [4] -16.4% | [5] 16.1% | [6] 7.15%

C/C(=N/NS(=O)(=O)c1ccc(N)cc1)c1ccccc1
inactive: [1] 9.9% | [2] -14.8% | [3] 1.45% | [4] 15.6% | [5] -41.4% | [6] -17.8%

Cc1nn(C(=O)c2ccncc2)c2c1C(c1ccccc1)SC(N)=N2 (centres undefined)
inactive: [1] -2.9% | [2] -20.1% | [3] 18.9% | [4] 9.55% | [5] 15.1% | [6] 2.35%

Cc1ccc(NC(=O)c2ccco2)c(C)c1
inactive: [1] -2.3% | [2] -2.55% | [3] 5.05% | [4] 2.65% | [5] 8.4% | [6] -3.1%

CC(C)CCC[C@@H](C)[C@H]1CC[C@H]2[C@@H]3CC=C4C[C@@H](Cl)CC[C@]4(C)[C@H]3CC[C@]12C
inactive: [1] -3.75% | [2] -13.8% | [3] -20% | [4] -2.8% | [5] -8.9% | [6] -0.35%

CCC(C(O)c1ccccc1)[N+](=O)[O-] (centres undefined)
inactive: [1] 54.8% | [2] 31.3% | [3] 9.5% | [4] -8.75% | [5] -11.1% | [6] 10.3%

N[C@@H]1c2c(Br)sc(Br)c2C(=O)[C@H]1Br
inactive: [1] -5.35% | [2] -2.85% | [3] 5.6% | [4] 5.95% | [5] -7.05% | [6] -17.4%

CCCCNC(=O)C1C(=O)N(CCCC)C(=O)/C1=N\N (centres undefined)
inactive: [1] -1.45% | [2] 26.4% | [3] 8.5% | [4] 56.3% | [5] 0.35% | [6] 12.8%

O=C1OCCC2(CCN(Cc3ccccc3)CC2)O1
inactive: [1] 11.2% | [2] 9.35% | [3] 25.4% | [4] -0.3% | [5] -1.45% | [6] 24.3%

N#CSCC(Cl)=CCl (mixture of isomers)
inactive: [1] 2.95% | [2] 0.95% | [3] -4.4% | [4] 12.5% | [5] 0.5% | [6] -19.6%

O=C1C(=O)c2ccc3c(c2-c2cc4c(cc21)OCO4)OCO3
inactive: [1] -5.55% | [2] -17.1% | [3] -14.9% | [4] -5.55% | [5] -27.5% | [6] 18%

CCCCCCCCCCCCCCCCCCCOc1ccc(OCCCCCCCCCCCC)cc1
inactive: [1] 35% | [2] -7.15% | [3] 25.9% | [4] -40.1% | [5] -1.35% | [6] -15.9%

CCOC(CN(N=O)c1ccccc1C(C)C)OCC
inactive: [1] -3.95% | [2] 8.9% | [3] 7% | [4] -21.9% | [5] 3.55% | [6] -4.25%

Nc1ncnc2c1ccn2Cc1c(Cl)cccc1Cl
inactive: [1] 2.05% | [2] -0.2% | [3] 7.1% | [4] -2.75% | [5] 23.9% | [6] 5.4%

O=C(/C=C\c1ccccc1)c1ccc(-c2ccc([N+](=O)[O-])cc2)cc1
inactive: [1] 10.4% | [2] 11.4% | [3] 9.05% | [4] -3.65% | [5] 4.8% | [6] 22.6%

CN(C)Cc1ccccc1COC(=O)c1ccc(Cl)cc1
inactive: [1] 12.8% | [2] 11.5% | [3] 15.1% | [4] 9.75% | [5] 17.4% | [6] 20.9%

CCCc1nc2ccc(C)cc2[nH]1
inactive: [1] 8.4% | [2] -9% | [3] -18.2% | [4] -11.3% | [5] -1.5% | [6] 7.9%

O=C1Cc2ccccc2C(O)=C1c1cnccn1
inactive: [1] 6.3% | [2] 11.2% | [3] 19.6% | [4] -1.6% | [5] 0.25% | [6] 5.95%

OCn1c2ccccc2c2ccccc21
inactive: [1] 19.8% | [2] 0.55% | [3] 33.7% | [4] 20.8% | [5] 35.9% | [6] 19.8%

c1cc(-c2nnc(-c3ccncc3)s2)ccn1
inactive: [1] 6.2% | [2] -1.35% | [3] -9.25% | [4] 32.5% | [5] 14.5% | [6] -8.15%

CC(C)C1CC(C(C)C)C(O)C(C(C)C)C1 (centres undefined)
inactive: [1] 11.8% | [2] 1.55% | [3] 6.6% | [4] -5.9% | [5] 5.45% | [6] 15.7%

CC(Cl)S(N)(=O)=O (centres undefined)
inactive: [1] -11.7% | [2] -11.7% | [3] -19.2% | [4] -6.45% | [5] 7.45% | [6] 2.15%

CCCCCCCOC(=O)C(N)c1ccccc1 (centres undefined)
inactive: [1] -5.2% | [2] -32.1% | [3] -22.4% | [4] 7.5% | [5] -7.6% | [6] 4.1%

CC(Sc1ccccn1)C(=O)c1ccccc1 (centres undefined)
inactive: [1] -1.55% | [2] -6.75% | [3] -4.05% | [4] -52.5% | [5] -9.05% | [6] 1.2%

Cc1ccc(S(=O)(=O)Nc2nnc(CC(C)C)s2)cc1
inactive: [1] 36.2% | [2] -6.45% | [3] 35.2% | [4] 28.1% | [5] 40.9% | [6] 35.9%

COc1cc(OC)cc(N2CCC(c3c(N)nc(N)nc3Cl)CC2)c1
inactive: [1] -4.1% | [2] 10.1% | [3] -8.65% | [4] -2.25% | [5] 15.2% | [6] -18.3%

O=C1/C(=C/c2ccccc2)N=C(c2ccccc2)N1n1c(-c2ccccc2)nc2ccccc2c1=O
inactive: [1] 7.5% | [2] 0.35% | [3] 24.4% | [4] 17.8% | [5] -4.05% | [6] 21.8%

COc1cc(\C=N/N=C/C=C/c2ccccc2)cc(OC)c1OC
inactive: [1] 0.55% | [2] 42.3% | [3] 7.95% | [4] -10.7% | [5] 38.4% | [6] 15.5%

CC1CC(C)c2ccccc21 (centres undefined)
inactive: [1] 42.3% | [2] 27.4% | [3] 17.8% | [4] 39.3% | [5] 0.3% | [6] 2.4%

COC(=O)CC1(C(=O)OC)Nc2ccc(Cl)cc2C(=O)O1 (centres undefined)
inactive: [1] -2.55% | [2] 1.85% | [3] 12.5% | [4] -19.6% | [5] -9.5% | [6] -11.8%

Oc1cc(CN2CCOCC2)c(O)c(CN2CCOCC2)c1
inactive: [1] 14.7% | [2] 8.95% | [3] 21.1% | [4] 20% | [5] 7.7% | [6] 24.6%

c1ccc2c(c1)NCCOCCNc1ccccc1OCCNCCO2
inactive: [1] -1.5% | [2] 36.5% | [3] 14.1% | [4] -4.1% | [5] 30.1% | [6] 6.75%

CC/C(C)=N\NC(N)=O
inactive: [1] 6.85% | [2] 6.7% | [3] -29.7% | [4] -16.1% | [5] 0.1% | [6] 6.9%

Cc1ccn2nnnc2c1
inactive: [1] -8.45% | [2] -11.2% | [3] -1.2% | [4] 1% | [5] 3.45% | [6] -17.6%

CCOC(C)Oc1ccccc1 (centres undefined)
inactive: [1] 35.5% | [2] -8.6% | [3] 20.4% | [4] 15.4% | [5] -28.1% | [6] 16.4%

CCOc1cc([N+](=O)[O-])c(OCC)cc1Cl
inactive: [1] -24.6% | [2] -53.5% | [3] -19.9% | [4] 11% | [5] -17.6% | [6] -29.6%

CCN(CC)CC1CCCCCCCCCCC1=O (centres undefined)
inactive: [1] -30.3% | [2] -17.9% | [3] -32.7% | [4] 17.4% | [5] -44% | [6] -28.9%

CCCCCCc1cc2c(C)c(C)c(=O)oc2cc1OCCCOc1cc2oc(=O)c(C)c(C)c2cc1CCCCCC
inactive: [1] -17.9% | [2] -24.9% | [3] -12.5% | [4] 35.5% | [5] -11.8% | [6] -46.3%
